In PubChem BioAssay AID2234 (The Scripps Research Institute Molecular Screening Center, 2010):
About 480 (0.15%) of roughly 320,000 compounds were called active. Many of the other results were omitted from the sample, so actives are more common in it than they were. Unmarked numbers belong to inactive results. No stated cut-off is given here; in the data, active means inhibition above about 33%; inactive means the rest.

Each compound was assayed against Lytic switch protein BZLF1 (Epstein-Barr virus (strain B95-8)) (UniProt P03206) (assay: Zta-DNA interaction blockers, Epstein-Barr virus – biochemical, fluorescence polarization, single concentration, counter-screen for EBNA-1 inhibitor project, primary screen (AID 2234)). Settings: ZTA-DNA binding, at 11 µM, active compounds read high.
Lytic switch protein BZLF1 (Epstein-Barr virus (strain B95-8)), sequence (P03206 whole entry, looked up): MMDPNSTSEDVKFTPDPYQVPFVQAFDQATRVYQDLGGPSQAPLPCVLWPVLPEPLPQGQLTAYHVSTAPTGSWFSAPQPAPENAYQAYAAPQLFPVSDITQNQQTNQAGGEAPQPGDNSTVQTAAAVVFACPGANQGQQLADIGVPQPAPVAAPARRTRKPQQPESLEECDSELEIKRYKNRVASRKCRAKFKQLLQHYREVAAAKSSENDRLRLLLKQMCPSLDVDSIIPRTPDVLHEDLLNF

| SMILES | inhibition |
| --- | --- |
| CCC(C)OC(=O)C(C)Oc1ccc(-c2ccccc2)cc1 (centres undefined) | -16.6% |
| CCC(C)C(=O)Nc1ccccc1N1CCN(c2ccc(F)cc2)CC1 (centres undefined) | -25.1% |
| COc1ccccc1P(=O)(c1ccccc1)c1ccccc1NC(C)=O (centres undefined) | 6.44% |
| COc1ccc(N(CC(=O)Nc2ccc(F)c(F)c2)S(=O)(=O)c2c(C)[nH]c(=O)[nH]c2=O)cc1 | 3.47% |
| COc1ccc(-c2nnc(SC(=O)N3c4ccccc4Sc4ccccc43)o2)cc1 | 6.65% |
| Cc1ccc(C(=O)c2coc3ccc(O)c(CN(C)C)c23)cc1 | -9.15% |
| CCCC(C)C(=O)Nc1ccc(NC(C)=O)cc1 (centres undefined) | -5.74% |
| CC(=O)Nc1c2c(nn1-c1ccc(C)cc1C)CS(=O)C2 (centres undefined) | -22.1% |
| COc1ccc(/C=C/CN2CCCC(C(=O)c3cc(F)ccc3F)C2)cc1 (centres undefined) | -3.1% |
| CCC1=C(OC(=O)N(CC)CC)N2C(=O)OC(=NCC3CC3)[C@]2(C)[C@H]2C1=CC[C@H]1C(=O)N(CC(=O)OC)C(=O)[C@H]12 | 14% |
| Cc1ccc(Cc2nnc(SCC(=O)Nc3ccc(C)cc3C)[nH]c2=O)cc1 | 2.99% |
| CCOC(=O)CN(C(=O)CN1CCOCC1)c1ccc(Br)cc1 | 13% |
| CCSc1sc(CC)cc1C=O | 3.38% |
| O=C(O)c1cc(S(=O)(=O)N(Cc2ccccc2)c2ccccc2)ccc1Cl | -1.08% |
| COc1ccc(C2=NN(C(=O)c3ccccc3C(=O)O)C(c3ccccc3O)C2)cc1 (centres undefined) | -14.4% |
| Cc1ccccc1CN1C(=O)c2ccccc2Sc2ccc(C(=O)NCCCN3CCOCC3)cc21 | 5.14% |
| O=C(Cn1cc(C(=O)C2CC2)c2ccccc21)Nc1ccccc1Cl | 14.6% |
| COCCOC(=O)C1=C(C)NC(=O)NC1c1cc2c(cc1Br)OCO2 (centres undefined) | -2.42% |
| Cc1cccc(N2C(=O)N3[C@H](c4ccc(F)cc4)[C@@H]4C(=O)N(C5CCCCC5)C(=O)[C@@H]4[C@]3(Cc3ccccc3)C2=O)c1 | -2.81% |
| Cn1cnc2c1c(=O)n(Cc1c(Cl)cccc1Cl)c(=O)n2C | -29.3% |
| CCCCC(C(=O)NC(C)(C)C)N(Cc1ccccc1)C(=O)c1snc(C(N)=O)c1N (centres undefined) | -11.4% |

| SMILES | inhibition |
| --- | --- |
| CC(=O)c1sc2nc(SCC(=O)N3CCCCC3)[nH]c(=O)c2c1C | -1.4% |
| Cc1ccc(S(=O)(=O)NCc2ccc(C(=O)NC3CCC(C)CC3)cc2)cc1 (centres undefined) | 0.09% |
| CN1CCN(CCCNC(=O)c2ccc(/C=C3\Oc4ccccc4N(Cc4ccc(Cl)cc4)C3=O)cc2)CC1 | 45.5% (active) |
| COc1ccc(N2CCN(CCNC(=O)CCN3C(=O)COc4ccccc43)CC2)cc1 | 3.46% |
| Cc1cc(NC(=O)CS(=O)(=O)c2cn(C)c3ccccc23)no1 | 3.47% |
| FC(F)(F)c1ccc2c3n(nc2c1)CCN=C3c1ccc(Cl)cc1 | 0.92% |
| COc1ccc(S(=O)(=O)/N=C2\C=C(NS(=O)(=O)c3ccccc3)C(=O)c3ccccc32)cc1 | 7.31% |
| COC(=O)c1ccccc1NC(=O)C1CCN(C(=O)N2CCOc3ccccc32)CC1 | -14.3% |
| CCOc1ccc(S(=O)(=O)Nc2ccncc2)c(C)c1C | -10.3% |
| Cc1ccc(C)c(OCC(=O)NNC(=O)C2CCC2)c1 | 1.86% |
| CCN1C(=NCC(C)C)N[C@@H](CCc2ccccc2)[C@H](C(=O)NCC(C)C)[C@H]1C | -17.1% |
| COC(=O)c1ccc(NC(=O)CSc2nnc(Cc3cccn3C)n2-c2ccc(F)cc2)cc1 | 11.4% |
| CN(C)Cc1c(O)ccc2occ(C(O)c3ccccc3)c12 (centres undefined) | -10.8% |
| Cc1ccc(C(=O)NCC(c2cccs2)N(C)C)cc1S(=O)(=O)N1CCOCC1 (centres undefined) | -3.98% |
| CN(Cc1ccco1)S(=O)(=O)c1nnc(NC(=O)c2ccccc2)s1 | 13.9% |
| COc1ccc(-c2c(C)nn3c(N4CCC(C(=O)N5CCCCC5)CC4)cc(C)nc23)cc1OC | 6.7% |
| CCN(CC)S(=O)(=O)c1ccc(C(=O)N2CCN(C3=NS(=O)(=O)c4ccccc43)CC2)cc1 | -8.64% |
| O=C(Nc1cccc(-c2nc3ccccc3[nH]2)c1)c1ccc(C(=O)Nc2cccc(-c3nc4ccccc4[nH]3)c2)cc1 | 84% (active) |
| O=C(CNS(=O)(=O)c1ccc(Br)s1)N1CCN(C(=O)c2ccco2)CC1 | 0.26% |
| CCOc1ncccc1C(=O)OCC(=O)N1c2ccccc2CC1C (centres undefined) | 6.32% |
| CN1C(=O)/C(=C/c2ccco2)SC1=Nc1cccc(C(=O)O)c1 | 34% (active) |

| SMILES | inhibition |
| --- | --- |
| Cc1c(C(=O)c2cccc([N+](=O)[O-])c2)c2ccccn2c1CCC#N | -12.6% |
| O=C(c1cccc(-n2cccc2)c1)N1CCN(S(=O)(=O)c2ccc(F)cc2)CC1 | -25.8% |
| C=CCN(C(=O)Nc1ccc2oc(C)nc2c1)c1ccccc1 | 14.4% |
| CCOC(=O)CN(C(=O)COc1nc(C)cc(C)c1C#N)c1ccc(Cl)cc1 | 3.1% |
| COC(=O)C1CCCCN1C(=O)c1ccc(OC2CCN(C(C)=O)CC2)c(OC)c1 (centres undefined) | 5.86% |
| CN(C)/C=C(\C#N)C(=O)c1cccnc1Oc1cccc(F)c1 | 1.11% |
| CC1CCCCC1NC(=O)c1cn(C)c2ccc(S(=O)(=O)N3CCOCC3)cc2c1=O (centres undefined) | 3.74% |
| CC(C)C(=O)N1CCC2(CC1)Oc1ccc(F)cc1C(=O)C21CC(c2ccccc2)=NO1 (centres undefined) | 7.48% |
| CCCC(C)n1[nH]c(=O)c2c(C)cc(C)nc21 (centres undefined) | 11.1% |
| CCCCC1N2CC3([N+](=O)[O-])CN1CC([N+](=O)[O-])(C2)C3(C)C (centres undefined) | 7.41% |
| COc1ccc(N2CCN(C(=O)CN3C(=O)COc4ccccc43)CC2)cc1 | 49.2% (active) |
| COc1ccc(N2CC(NS(=O)(=O)c3ccc4ccccc4c3)CC2=O)cc1 (centres undefined) | -13.8% |
| Cc1ccc(N2CCN(S(=O)(=O)N(C)C)CC2)cc1Cl | 10.4% |
| COc1ccc(C)cc1NC(=O)CN1c2cccc3cccc(c23)S1(=O)=O | -1.52% |
| CC1(c2nnc(-c3ccncc3)o2)CC(c2cccnc2)=NO1 (centres undefined) | -4.98% |
| CCOc1cc(-c2noc(CCCC(=O)NC3CCCCC3)n2)ccc1OC | -2.96% |
| CCOC(=O)CNc1nc(Cl)nc(Nc2ccccc2)n1 | 3.82% |
| O=C(Nc1ccc2oc(-c3ccccc3F)nc2c1)c1ccco1 | 15.1% |
| COc1cc(C(=O)NNC(=O)CN2C(=O)NC3(CCCC3)C2=O)cc(OC)c1OC | 7.35% |
| O=C(COc1cccc(F)c1)Oc1ccc(C(=O)c2ccccc2)cc1 | 12.6% |
| Cc1ccc(Cc2nnc(SCC(=O)Nc3ccccc3C)[nH]c2=O)cc1 | 0.83% |

| SMILES | inhibition |
| --- | --- |
| CC(C(=O)N(C)CC(=O)Nc1ccccc1C(F)(F)F)N1C(=O)c2ccccc2C1=O (centres undefined) | -0.42% |
| O=S(=O)(c1cccc(-c2nnc(SC(F)F)n2-c2ccccc2)c1)N1CCCCC1 | -1.62% |
| CCCN1CCN(C(=O)CCCNC(=O)c2ccc(Cl)cc2)CC1 | 1.38% |
| Cc1ccc2c(C)c(C(=O)N3CCN(c4ccncc4)CC3)oc2c1C | 1.76% |
| C=C(Cl)COC(=O)C1C2C=CC(C2)C1C(=O)O (centres undefined) | -6.87% |
| Cc1ccc(-c2nc3ccccc3[nH]2)cc1N | -1% |
| O=C(COC(=O)c1cc(=O)[nH]c2ccccc12)NCc1cccc(Cl)c1 | -4.76% |
| CC(C)Oc1ccc(CN2CCC(n3nccc3NC(=O)c3cccnc3)CC2)cc1 | 6.96% |
| CC(=O)c1nc(N2C(=O)C3CC=C(C)CC3C2=O)sc1C (centres undefined) | -6.68% |
| Cc1sc2nc(CSCC(=O)NC3CCCCC3)[nH]c(=O)c2c1C | -20.2% |
| CCc1nc2ccccc2n(CCOCCOCCn2c(=O)c(CC)nc3ccccc32)c1=O | -7.86% |
| CC(C)C(=O)Nc1nnc(SCC(=O)N2C(C)CCCC2C)s1 (centres undefined) | -5.72% |
| O=C(CNS(=O)(=O)c1ccc2ccccc2c1)Nc1ccc(F)c(F)c1F | 15.3% |
| CC(=O)c1sc(NC(=O)CCN2C(=O)C3CC=CCC3C2=O)nc1-c1ccccc1 (centres undefined) | 0.93% |
| Cc1ccc(C2=NN(C(=O)CSc3nc(N)cc(N)n3)C(c3ccco3)C2)cc1 (centres undefined) | 0.17% |
| COc1ccc(C(C(=O)NCC2CCCO2)N(C(=O)Cn2nnc3ccccc32)c2ccc(NC(C)=O)cc2)cc1OC (centres undefined) | -7.72% |
| O=C(/C=C/c1cc2c(cc1Br)OCO2)NCc1ccc(Cl)cc1 | -6.35% |
| O=C(CSc1nc(C2CC2)nc2ccccc12)Nc1cccc(O)c1 | -4.91% |
| COc1cc(C2C(C(=O)c3cccs3)=C(O)C(=O)N2CCN2CCOCC2)ccc1OCCC(C)C (centres undefined) | -2.28% |
| CCC1Oc2ccccc2N(CC(=O)NCCCN2CCN(CC)CC2)C1=O (centres undefined) | -3.45% |
| O=C(Cn1c(-c2ccc(Cl)cc2)noc1=O)N1CCN(c2ccccc2F)CC1 | -6.32% |
